Screening data from PubChem BioAssay.
Only some compounds are listed: those with a hit (about 1.6% of all), similar ones and a draw of the others.
KCNQ2 pot = enhances the rat KCNQ2 potassium channel. B-score at 10 µM. AID 2239. CHO-K1 KCNQ2, FluxOR thallium flux fluorescence; stronger effect = higher value. O88943. 310,000 compounds, 0.54% hits;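 active means fluorescence ratio B-score at least 3 SD of library B-scores, with initial fluorescence B-score within 3 of them, cut at about 5.3 in these data; same plate scores as AID 2156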;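 further: B-score of peak minus minimum over baseline fluorescence ratio after K+ and Tl+ stimulus; positive B-score means potentiation of KCNQ2 with more thallium influx and brighter signal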
KCNQ2 inh = blocks the rat KCNQ2 potassium channel | B-score at 10 µM | CHO-K1 KCNQ2, FluxOR thallium flux, 20 min; stronger effect = lower value | AID 2156 | 310,000 compounds, 1.1% hits | O88943;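 active means fluorescence ratio B-score at most minus 3 library SDs, with starting brightness B-score within 2 library SDs, cut at about -5.5 in these data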
Kir21 confirm = confirmation of mouse Kir2.1 potassium channel inhibitors. Tl flux remaining, % of negative control (stronger effect = lower value), % at 10 µM. Kir2.1-expressing cells, FluxOR thallium flux fluorescence; stronger effect = lower value. shares compounds with KCNQ2 pot. 2,300 compounds, 41% hits;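 active means Primary-screen hit whose thallium flux fell at least 3 control SD below untreated wells in both duplicates, with normal baseline fluorescence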;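 further: 0% = blank wells without stimulus and 100% = stimulated no-compound controls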
HEK293 ctr = counter-screen for Kir2.1 inhibitors: effect in parental HEK293 cells | 2,300 compounds, 19% hits | FluxOR signal as % of negative control (100 = no effect), % at 10 µM | shares compounds with KCNQ2 pot | FluxOR thallium flux fluorescence; 0% = unstimulated blank wells;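 active means dye signal at least 3 control SD above or below untreated wells in both duplicates, raw fluorescence within 3, either direction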;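 further: percent is based on the flux ratio of peak minus minimum fluorescence over baseline F0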
CHO-K1 Tl ctr = parental CHO-K1 activity in KCNQ2 potentiator counter-screen. shares compounds with KCNQ2 pot. parental CHO-K1 cells, FluxOR thallium flux fluorescence; zero = vehicle mean+3SD, 100% = vehicle-minus-blank window. activity increase over 3SD of controls, % at 10 µM. 1,200 compounds, 43% hits. AID 2282;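 active means signal rise of at least 3 SD above the untreated control mean, in both duplicate wells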;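 further: counter screen of KCNQ2 potentiator hits so any rise reflects channel-independent effects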
KCNQ1 sel pot = tests whether KCNQ2 potentiators also act on human KCNQ1 | activation over 3SD threshold, % at 10 µM | AID 2283 | CHO KCNQ1 stable, FluxOR thallium flux fluorescence; beyond 3SD, as % of vehicle-control signal | shares compounds with KCNQ2 pot | 1,200 compounds, 28% hits;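 active means fluorescence ratio rise of at least 3 SD of vehicle wells above their mean, in both replicate wells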;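 further: 0% = vehicle mean plus 3 SD and 100% = vehicle minus unstimulated blank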
KCNQ2 pot conf = confirmation of rat KCNQ2 potassium channel potentiators. potentiation, less the hit threshold, % at 10 µM. shares compounds with KCNQ2 pot. CHO-KCNQ2 cells, FluxOR thallium flux fluorescence. 1,200 compounds, 68% hits;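 active means fluorescence ratio rising 3 SD or more over the vehicle control mean in both replicates, plus primary screen hit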;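 further: peak minus minimum thallium fluorescence divided by baseline after K/Tl stimulus; 0% = vehicle mean plus 3 SD and 100% = vehicle minus unstimulated blank difference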
Kir21 spec = mouse Kir2.1 off-target activity of KCNQ2 potentiators; shares compounds with KCNQ2 pot; HEK293 Kir2.1, FluxOR thallium flux fluorescence; activity over 3SD threshold, % at 10 µM; 1,200 compounds, 2% hits; AID 2345;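 active means fluorescence ratio rise of at least 3 SD above the vehicle-control mean, seen in both replicates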;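 further: 0% = vehicle mean plus 3 SD and 100% = vehicle minus no-stimulus blank window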
KCNQ2 W236L MoA = KCNQ2 potentiators acting on retigabine-insensitive rat KCNQ2 W236L mutant | shares compounds with KCNQ2 pot | CHO KCNQ2-W236L, automated patch clamp current | current increase over 3SD of negative controls (%), stronger effect = higher value, % at 25 µM | 940 compounds, 10% hits;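 active means current increase at least 3 SD of the untreated controls above them in both duplicate recordings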
Target sequence (O88943 whole entry W236L, looked up): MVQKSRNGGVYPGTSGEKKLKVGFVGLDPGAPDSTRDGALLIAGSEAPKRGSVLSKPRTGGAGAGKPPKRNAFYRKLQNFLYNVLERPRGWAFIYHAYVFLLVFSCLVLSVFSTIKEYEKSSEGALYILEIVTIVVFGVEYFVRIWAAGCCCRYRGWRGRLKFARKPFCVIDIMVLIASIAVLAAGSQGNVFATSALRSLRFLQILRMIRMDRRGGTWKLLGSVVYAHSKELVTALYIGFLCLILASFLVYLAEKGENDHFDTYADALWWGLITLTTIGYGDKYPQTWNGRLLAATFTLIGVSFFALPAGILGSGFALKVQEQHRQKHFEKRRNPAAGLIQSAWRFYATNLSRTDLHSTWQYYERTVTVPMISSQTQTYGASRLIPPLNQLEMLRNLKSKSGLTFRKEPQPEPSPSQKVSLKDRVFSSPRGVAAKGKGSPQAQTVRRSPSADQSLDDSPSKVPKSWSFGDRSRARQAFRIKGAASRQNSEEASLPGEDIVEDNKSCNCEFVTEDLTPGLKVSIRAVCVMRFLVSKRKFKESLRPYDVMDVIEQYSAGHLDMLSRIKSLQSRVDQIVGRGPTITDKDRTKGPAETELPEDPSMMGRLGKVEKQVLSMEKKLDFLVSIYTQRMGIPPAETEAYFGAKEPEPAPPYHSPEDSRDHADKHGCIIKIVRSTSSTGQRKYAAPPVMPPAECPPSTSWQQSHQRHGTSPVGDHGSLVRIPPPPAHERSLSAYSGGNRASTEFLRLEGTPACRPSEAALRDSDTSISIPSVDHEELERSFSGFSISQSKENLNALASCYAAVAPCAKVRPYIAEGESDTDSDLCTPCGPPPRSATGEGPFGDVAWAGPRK
* marks the source's active call; other numbers are inactive results; i = inactive; . = no result shown.

SMILES | KCNQ2 pot | KCNQ2 inh | Kir21 confirm | HEK293 ctr | others
C/C(=N\NC(=O)c1ccc(OC2CCCC2)cc1)c1ccc(O)cc1 | . | i | . | .
C=CCc1cc(Cl)ccc1OCCOCCNC(C)CC (centres undefined) | 0.16 | i | i | i
COc1ccccc1CCCNC(=O)C1CCC(=O)N(CCCN2CCCC2=O)C1 (centres undefined) | 0.23 | i | . | .
COc1cc2c(C(=O)N3CCN(C)CC3)c(C)n(-c3ccccc3)c2cc1Br | . | i | . | .
CCOc1ccc(NC(=S)NC(=O)c2ccco2)cc1 | 7.8* | i | i | 163%* | CHO-K1 Tl ctr=-8;KCNQ1 sel pot=38*;KCNQ2 pot conf=23*;Kir21 spec=-19;KCNQ2 W236L MoA=i
CC(=O)N/C(=C\c1ccc(F)cc1)C(=O)N(C)C | . | i | . | .
O=C(C1=C[C@@H](c2csc3ccccc23)C[C@@H](OCc2ccc(CO)cc2)O1)N1CCOCC1 | . | i | . | .
O=C(O)c1cc(NN=Nc2ccc(Br)cc2)cc([N+](=O)[O-])c1 | 7.4* | i | i | i | CHO-K1 Tl ctr=-2;KCNQ1 sel pot=33*;KCNQ2 pot conf=16*;Kir21 spec=-38;KCNQ2 W236L MoA=i
COc1ccc(S(=O)(=O)N(CC(=O)NCc2ccccn2)Cc2ccccc2)cc1 | . | i | . | .
CCN1CCCC1CNC(=O)C(=O)NC(C)c1ccccc1 (centres undefined) | 0.68 | i | . | .
CCCC(=O)c1c(NCCO)cc(C)oc1=O | . | i | . | .
COc1ccc(OC)c(S(=O)(=O)Nc2ccc3c(c2)C(=O)OC3)c1 | 1.1 | i | . | .
COc1cccc(-c2nc(CS(=O)(=O)CC(=O)NCCCc3ccccc3)c(C)o2)c1 | . | i | . | .
Cc1ccc(N/C(N)=N/c2nc(C)cc(C)n2)cc1 | 0.74 | i | . | .
C=C(C)CCC(C)N1CCC(n2nccc2NC(=O)CCCc2ccccc2)CC1 (centres undefined) | 0.71 | i | . | .
CCCCCCCC[n+]1cccc2c3ccccc3ccc21 | 0.04 | i | . | .
Fc1c(CSC(=S)N2CCOCC2)cccc1CSC(=S)N1CCOCC1 | . | i | . | .
O=C(NCc1ccncc1)C(=O)Nc1nc(C23CC4CC(CC(C4)C2)C3)cs1 | 0.15 | i | . | .
CCNC(=O)/C(=C\c1ccc2c(c1)OCO2)NC(=O)c1ccc(Br)cc1 | . | i | . | .
CCCCCOC(=O)Cn1c(=O)oc2ccccc21 | . | i | . | .
Cc1onc(-c2ccccc2)c1CNS(=O)(=O)c1cccc(Cl)c1 | 0.47 | i | 58%* | i
O=C(Nc1c(S(=O)(=O)c2ccc(Cl)cc2)csc1Br)c1ccccc1Cl | . | i | . | .
O=C(NNC1=C(C(=O)C(F)(F)F)CCC1)c1cccnc1 | 20* | i | i | 64%* | CHO-K1 Tl ctr=-16;KCNQ1 sel pot=-19;KCNQ2 pot conf=35*;Kir21 spec=-21
Cc1cccc(NC(=S)NC(=O)c2oc3ccccc3c2C)n1 | 1.8 | i | . | .
CC(NS(=O)(=O)OCC(Cl)(Cl)Cl)c1ccc(Br)cc1 (centres undefined) | . | i | 42%* | i
SMILES | KCNQ2 pot | KCNQ2 inh | Kir21 confirm | HEK293 ctr | others
CCCCNCc1cc(Br)c(OCc2cccs2)c(OC)c1 | . | i | 20%* | i
CCCCOCCCNc1ncnc2c1[nH]c1ccccc12 | . | i | 44%* | i
Cc1cc(N2CCCC2)ccc1NC(=O)COc1cccc(C(F)(F)F)c1 | 6.4* | i | i | i | CHO-K1 Tl ctr=-11;KCNQ1 sel pot=-12;KCNQ2 pot conf=6.0*;Kir21 spec=-40;KCNQ2 W236L MoA=i
C/C(=N\Nc1nncc2ccccc12)c1ccc(O)cc1 | 0.41 | i | . | .
CCN(CC)S(=O)(=O)c1ccc2c(c1)nc(CCC(=O)Nc1ccccc1Cc1ccccc1)n2CC | . | i | . | .
CCOc1ccccc1NC(=O)c1nc(S(=O)(=O)Cc2cccc(C)c2)ncc1Cl | 0.76 | i | . | .
S=c1nc(COc2ccccc2)[nH]c2ccccc12 | 20* | i | i | 479%* | CHO-K1 Tl ctr=1.8*;KCNQ1 sel pot=-11;KCNQ2 pot conf=63*;Kir21 spec=-15;KCNQ2 W236L MoA=i
CCNC(=S)Nc1nc2c(cc1C(=O)OCC)CCCC2 | 5.5* | i | i | 148%* | CHO-K1 Tl ctr=7.6*;KCNQ1 sel pot=-19;KCNQ2 pot conf=-2;Kir21 spec=-30;KCNQ2 W236L MoA=i
COc1ccc(C(=O)Nc2cc(OC)ccc2OC)cc1 | 0.02 | i | . | .
Cc1ccc(OC(C)C(=O)N2CC(=O)Nc3ccccc32)c(C)c1 (centres undefined) | . | i | . | .
COc1ccc(CCNC(=O)CCc2ccc(S(=O)(=O)NCC(C)C)cc2)cc1OC | 0.52 | i | . | .
CCn1c(=S)[nH]c2sc3c(c2c1=O)CCCC3 | 16* | i | i | 393%* | CHO-K1 Tl ctr=40*;KCNQ1 sel pot=-16;KCNQ2 pot conf=60*;Kir21 spec=-4;KCNQ2 W236L MoA=i
COc1cc(CN2CCN(Cc3ccc(C(F)(F)F)cc3)CC2)cc(OC)c1OC | 0.16 | i | . | .
Nc1cc(N)nc(SCC(=O)Nc2ccccc2N2CCOCC2)n1 | 1.1 | i | . | .
CCCC(=O)N(CCN1CCOCC1)c1nc2c(OC)ccc(OC)c2s1 | 0.49 | i | . | .
COc1ccc(NC(=O)C(=O)NNC(=O)COc2ccc(Cl)cc2)c(OC)c1 | 10* | i | i | 318%* | CHO-K1 Tl ctr=0.6*;KCNQ1 sel pot=-31;KCNQ2 pot conf=21*;Kir21 spec=-12;KCNQ2 W236L MoA=i
c1ccc(NC2=NCCN2CCC2CCCC2)cc1 | 0.85 | i | . | .
COc1ccc(-c2cccc(NC(=O)c3ccc4c(c3)OCO4)c2)nn1 | 1.5 | i | . | .
CC(Sc1nc2ccccc2s1)C(=O)c1c(N)n(C)c(=O)n(C)c1=O (centres undefined) | 1.6 | i | . | .
COc1ccc(CNC(=O)C2CCN(c3nc(-c4ccccc4)nc4c3CCC4)CC2)cc1 | . | i | . | .
CCCCC(Nc1ncnc2ccccc12)C(=O)O (centres undefined) | 7.7* | i | i | i | CHO-K1 Tl ctr=-4;KCNQ1 sel pot=-11;KCNQ2 pot conf=-24;Kir21 spec=-43
Clc1cccc(CSc2nccn2-c2ccccc2)c1 | . | i | 64%* | i
Oc1ccc(Nc2nc(NCC3CCCO3)c3ccccc3n2)cc1 (centres undefined) | . | i | i | i
COc1ccc(CCNC(=O)CN2C(=O)COc3ccc(S(=O)(=O)N4CCOCC4)cc32)cc1OC | . | i | . | .
Cc1ccc(S(=O)(=O)CC(O)COc2ccc(F)cc2Cl)c(C)c1 (centres undefined) | 0.26 | i | 52%* | i
C=CCN(CC=C)C(=S)NC(=O)c1ccc(OC)cc1 | 3 | i | . | .
